Assay outcomes as filed in PubChem.
An excerpt weighted towards active compounds, which were near 2.4% of everything screened.
Pol eta inh-1: blocks human DNA polymerase eta activity; Q9Y253; recombinant Pol eta, fluorescent DNA replication assay; Potency, µM (titrated, usually from 114 µM), actives largely listed as inhibitors; 390,000 compounds, 1.2% hits
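Pol eta (10 nM) was preincubated with compounds for 15 min at room temperature, after which fluorescent replication substrate (50 nM final) was added to start the reaction. Fluorescence was read kinetically at 0 and 10 min.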
Pol beta inh: blocks human DNA polymerase beta activity; 340,000 compounds, 1.3% hits; Potency, µM (titrated, usually from 114 µM), most hits filed as inhibitors; AID 485314; Pol beta primer extension/strand displacement, fluorescence kinetic
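Values derive from four-parameter Hill fits of normalized kinetic data: reads at 0 and 10 min following addition of 50 nM substrate to 10 nM Pol beta preincubated 15 min with compound.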
Pol kappa inh: blocks human DNA polymerase kappa activity | Q9UBT6 | purified Pol kappa, fluorescent DNA synthesis assay, 10 min | Potency, µM (doses to about 107 µM), most hits filed as inhibitors | 400,000 compounds, 0.53% hits | AID 588579
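Enzyme at 10 nM met test compounds for 15 min at room temperature. Substrate addition (50 nM final) began the reaction, which was monitored by fluorescence at 0 and 10 min.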
POLI inh: blocks human DNA polymerase iota activity. Q9UNA4. Pol iota fluorescent replication assay, 10 min. Potency, µM (doses to about 115 µM), most hits filed as inhibitors. 390,000 compounds, 1% hits. AID 588590
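Fluorescent replication assay read twice, at 0 min and 10 min after adding 50 nM (final) substrate. Enzyme (10 nM) and compounds were first incubated 15 min at room temperature; enzyme-free buffer wells were negative controls.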
WRN helicase inh-1: WRN helicase (human) inhibition; Q14191; WRN helicase unwinding, fluorescent forked duplex, kinetic; Potency, µM (doses to about 114 µM), hits mostly inhibitors; 360,000 compounds, 0.46% hits; note: nearly all actives have a fitted effect of over 55% in size
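Enzyme (20 nM final) and test compound sit together 15 min at room temperature before substrate addition. Substrate is a single-forked duplex oligonucleotide (100 nM) labelled with fluorophore and quencher, with 2 mM ATP; helicase unwinding raises red fluorescence, read kinetically.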
FEN1 inh-1: human FEN1 inhibition; P39748; Recombinant FEN1 flap cleavage, fluorescence, 15 min; Potency, µM (highest dose often 114 µM), usual class: inhibitors; 390,000 compounds, 0.35% hits; note: nearly all actives have a fitted effect of over 65% in size
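In this screen, 50 nM flap DNA substrate was added to 10 nM FEN1 pretreated with compound for 15 min at room temperature; cleavage was followed with reads at 0 and 15 min, and Hill fitting gave concentration–response parameters.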
Pol eta inh-2: confirmation of human DNA polymerase eta inhibitors. shares compounds with Pol eta inh-1. 2,600 compounds, 64% hits. AID 720502. Potency, µM, most hits filed as inhibitors. Pol eta primer extension, TAMRA/BHQ fluorescence, 10 min
FEN1 inh-2: confirmation of human FEN1 inhibitors | shares compounds with FEN1 inh-1 | FEN1 flap cleavage, TAMRA/BHQ2 fluorogenic DNA substrate | Potency, µM, most hits filed as inhibitors | 880 compounds, 79% hits; note: nearly all actives have a fitted effect of over 60% in size
WRN helicase inh-2: WRN helicase inhibition, cherry-pick retest; Potency, µM (titrated, usually from 57.1 µM), most hits filed as inhibitors; shares compounds with WRN helicase inh-1; 610 compounds, 63% hits; WRN helicase DNA unwinding, fluorescence kinetic; note: nearly all actives have a fitted effect of over 65% in size
TO DNA binding: DNA binding via thiazole orange displacement; shares compounds with WRN helicase inh-1; thiazole orange DNA binding displacement, fluorescence; Potency, µM (doses to about 57.1 µM), most hits filed as inhibitors; 610 compounds, 10% hits; AID 720499;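 note: drop in dye fluorescence marks compound binding to DNA; nearly all actives have a fitted effect of over 60% in size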
BLM counter: blocks human BLM helicase in WRN counterscreen | shares compounds with WRN helicase inh-1 | Recombinant BLM helicase DNA unwinding, red fluorescence | Potency, µM (series often up to 57.1 µM), hits mostly inhibitors | 610 compounds, 60% hits | AID 720503; note: nearly all actives have a fitted effect of over 60% in size
Each line names hits and unclear results; the compound was inactive in the other large screens (follow-up assays come after a bar, where shown). Calls come from the whole dose curve; as a rule, active = well fitted curve in the direction sought with a large enough effect; inconclusive = small, poorly fitted or top-dose-only effect, or another doubt; inactive = no such curve, though single readings can be large; an effect the other way counts as inactive or inconclusive.

COc1cc2c(cc1OC)-c1c3c(cc4c1[C@@H](C2)N(C)CC4)OCO3	Pol beta inh inconclusive, POLI inh 2.8µM, WRN helicase inh-1 inconclusive, FEN1 inh-1 2.5µM | FEN1 inh-2 34
C=CCN1C(=O)/C(=C/c2cccs2)C(=O)NC1=S	Pol eta inh-1 inconclusive, Pol beta inh 79µM, POLI inh inconclusive, WRN helicase inh-1 0.47µM | Pol eta inh-2 inconclusive | WRN helicase inh-2 inactive | TO DNA binding inactive | BLM counter inconclusive
O=C1NC(=O)C(=Cc2ccccc2OCCOc2ccc([N+](=O)[O-])cc2)C(=O)N1	Pol eta inh-1 inconclusive, POLI inh inconclusive, WRN helicase inh-1 35µM, FEN1 inh-1 inconclusive | WRN helicase inh-2 inconclusive | TO DNA binding inactive | BLM counter inconclusive
O=c1cc(-c2ccc(O)cc2)oc2c([C@H]3O[C@@H](CO)[C@@H](O)[C@@H](O)[C@@H]3O)c(O)cc(O)c12	none (no result: Pol eta inh-1, Pol beta inh, POLI inh, WRN helicase inh-1, FEN1 inh-1)
COC1C(C)OC(OC2CC(C)(O)Cc3cc4c(c(O)c32)C(=O)c2c(O)cc3c(c2C4=O)OC2OC3(C)C(O)C(N(C)C)C2O)C(OC)C1(C)OC (centres undefined)	Pol eta inh-1 inconclusive, Pol kappa inh 25µM, POLI inh inconclusive, WRN helicase inh-1 16µM, FEN1 inh-1 16µM (no result: Pol beta inh) | FEN1 inh-2 4.8 | WRN helicase inh-2 2.2µM | TO DNA binding inactive | BLM counter inconclusive
O=C(Oc1ccc([N+](=O)[O-])cc1)N1CCN(/[N+]([O-])=N/Oc2ccc([N+](=O)[O-])cc2[N+](=O)[O-])CC1	POLI inh inconclusive (no result: Pol eta inh-1, Pol beta inh, WRN helicase inh-1)
O=C(O)Cc1cccnc1C(=O)O	none (no result: Pol eta inh-1, Pol beta inh, POLI inh, WRN helicase inh-1, FEN1 inh-1)
C[C@@H]1Cc2c(Cl)cc(C(=O)N[C@@H](Cc3ccccc3)C(=O)O)c(O)c2C(=O)O1	none (no result: Pol eta inh-1, Pol beta inh, POLI inh, WRN helicase inh-1, FEN1 inh-1)
Cc1ccccc1N1C(=O)NC(=O)/C(=C\c2ccc3c(c2)CCCN3Cc2ccccc2)C1=O	Pol eta inh-1 20µM, Pol beta inh 25µM, POLI inh inconclusive, WRN helicase inh-1 13µM | Pol eta inh-2 inconclusive | WRN helicase inh-2 inconclusive | TO DNA binding inactive | BLM counter 24µM
Cn1cccc1/C=C1\C(=O)NC(=O)N(Cc2ccccc2Cl)C1=O	Pol eta inh-1 28µM, Pol kappa inh 32µM, POLI inh 20µM, WRN helicase inh-1 40µM, FEN1 inh-1 inconclusive | Pol eta inh-2 67 | WRN helicase inh-2 inconclusive | TO DNA binding inactive | BLM counter 17µM
O=C(Nc1cc(C(F)(F)F)cc(C(F)(F)F)c1)c1cccn(Cc2ccccc2Cl)c1=O	none (no result: WRN helicase inh-1)
CN(C)c1ccc(/C=C/c2cc[n+](C)c3ccccc23)cc1	Pol eta inh-1 inconclusive, Pol beta inh inconclusive, Pol kappa inh inconclusive, POLI inh 79µM, WRN helicase inh-1 35µM, FEN1 inh-1 35µM | WRN helicase inh-2 17µM | TO DNA binding 15µM | BLM counter 22µM
CCC(C)C(=O)OC1C(O)C2C(CN3CC(C)CCC3[C@]2(C)O)C2C[C@]34O[C@@]5(O)C(OC(=O)C(C)(O)CC)CCC3(C)C5C(OC(C)=O)C(OC(C)=O)C4[C@@]21O (some centres undefined)	none (no result: Pol eta inh-1, Pol beta inh, POLI inh, WRN helicase inh-1, FEN1 inh-1)
O=C(c1cccc2ccccc12)C1CCCN(C2CCC2)C1 (centres undefined)	Pol eta inh-1 inconclusive, Pol kappa inh inconclusive, POLI inh inconclusive | Pol eta inh-2 inconclusive
Cc1cc(C=C(C#N)C#N)ccc1N1CCCC1	POLI inh 89µM, FEN1 inh-1 inconclusive | FEN1 inh-2 76
COc1ccc(N2C(=O)NC(=O)/C(=C\c3ccc([N+](=O)[O-])s3)C2=O)cc1	Pol eta inh-1 18µM, Pol beta inh inconclusive, Pol kappa inh 50µM, POLI inh inconclusive, WRN helicase inh-1 25µM, FEN1 inh-1 inconclusive | Pol eta inh-2 27 | FEN1 inh-2 9.5 | WRN helicase inh-2 22µM | TO DNA binding inactive | BLM counter inactive
Cc1csc2nc(COC(=O)c3ccccc3NC(=O)c3ccc(F)cc3)cc(=O)n12	none (no result: WRN helicase inh-1)
CCCCC/C=C\C[C@@H](/C=C/C=C\C/C=C\CCCC(=O)O)OO	none (no result: Pol eta inh-1, Pol beta inh, POLI inh, WRN helicase inh-1, FEN1 inh-1)
